# Mot1-301 SUMO: blocks SUMOylation pathway, rescuing yeast Mot1-301 growth. S. cerevisiae Mot1-301 growth rescue, ATP luminescence, 38.5C; percent above DMSO median, 100 means doubled. growth rescue, % at 18.8 µM. actives 1% (n = 320,000). AID 2716;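 active = every valid replicate shows activation above 250% relative to neutral control wells; inactive = the rest, any valid replicate at or below 250%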;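 note: OY570 slx delta 5 strain wells were the positive control but not used for scaling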
# MPTP block: blocks calcium-induced mitochondrial swelling; inhibition, % at 10 µM; isolated mouse mitochondria, Ca2+ swelling absorbance, 30 min; actives 1.4% (n = 360,000);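 active = inhibition of 50% or more, scaled per plate between neutral and stimulator controls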;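 note: 0% = DMSO wells given calcium and 100% = 1 mM EGTA wells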
# aDG glyco act: alpha-DG glycosylation activation; activation, % at 10 µM; actives 0.22% (n = 360,000); Pro5-aDG cells, alpha-DG glycosylation AlphaScreen (IIH6); 0% Pro5, 100% B10-LARGE cell signal; AID 624168;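 active = activation of at least 8% versus controls, or a plate z-score of at least 8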;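 note: Pro5 are CHO cells carrying HIG-tagged alpha-DG that lacks glycosylation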
# FAS-TE inh: blocks the thioesterase domain of human fatty acid synthase. P49327. recombinant FAS-TE, OMFH fluorogenic substrate, fluorescence endpoint. inhibition, % at 15 µM. actives 0.67% (n = 360,000). AID 602261;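 active = compounds whose normalised, plate-corrected inhibition of enzyme fluorescence in the single-dose primary screen is 50% or more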;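 note: 0% = DMSO with enzyme and 100% = substrate without enzyme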
# Yeast superoxide: lowers age-related superoxide in aged yeast cells. S. cerevisiae aged cells, superoxide DHE fluorescence; active compounds read low. superoxide response (% of plate mean), % at 10 µM. actives 0.18% (n = 330,000). AID 2690;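 active = superoxide response under a set limit, about three screen SD below normal, cut at about 65% in these data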;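 note: yeast aged for seven days with compound at 30 °C before DHE staining; 100% = average MFI of all compound-treated wells on the plate with controls excluded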
# H9c2 protect: protects H9c2 cardiomyocytes from peroxide injury. H2O2 injury protection, ATPLite, 2 h. protection from H2O2 cell death, % at 20 µM. actives 0.63% (n = 360,000);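 active = compounds giving at least 50% protection of heart cells from peroxide-induced death in the single-dose screen, raw or plate-pattern-corrected value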;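 note: 0% = DMSO wells with peroxide and 100% = DMSO wells without peroxide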
# Starred values were filed as active, the others as inactive; · = no result shown. A selection: hits, their analogues and other compounds. The true share with any hit is near 3.8%.
SMILES,Mot1-301 SUMO,MPTP block,aDG glyco act,FAS-TE inh,Yeast superoxide,H9c2 protect
CC(=O)c1ccc(NC(=O)Cc2ccsc2)cc1,33.4,0.0,-0.1,-2.1,93.7,1.0
CC1(C)CC(NC(=S)Nc2ccc(S(N)(=O)=O)cc2)CC(C)(C)N1,70.2,-1.3,-0.2,-2.7,95.0,8.6
O=C1c2ccccc2NC(c2ccc(-c3cccc([N+](=O)[O-])c3)o2)N1O (configuration not stated),-10.3,2.2,0.3,-10.3,107.9,55.6*
COc1cccc(C(c2nnnn2Cc2ccccc2)N2CCN(C3CCCC3)CC2)c1OC (configuration not stated),6.4,-2.6,-0.6,-5.9,87.7,95.1*
C/C(=N\NC(=O)c1ccccc1OCc1ccc(F)cc1)c1ccccn1,16.1,-0.4,-0.4,39.1,74.5,53.0*
O=c1oc2ccccc2cc1-c1nc(-c2cccs2)cs1,-4.3,1.7,-0.2,-34.9,91.2,15.5
Clc1ccc(-n2nnnc2Sc2ncnc3sccc23)cc1,577.9*,2.8,0.0,29.2,146.6,-24.8
COCCCNC(=O)C[C@@H]1C[C@@]2(C(=O)OC)CCCCC=C2N(Cc2ccco2)C1=O,·,-1.9,0.1,-10.0,·,·
Cc1cc(Br)cc(C=Nc2ccc(N3CCOCC3)cc2)c1O,58.8,1.2,-0.1,9.5,96.0,84.0*
CC(C)N(C(=O)Cn1c(SCC(=O)NCc2ccc3c(c2)OCO3)nc2ccccc21)C(C)C,307.4*,0.9,0.2,-5.8,99.9,-5.4
COc1ccc(NS(=O)CCCc2ccccc2)cc1 (configuration not stated),·,0.2,0.0,-3.8,·,-0.1
CCOC(=O)Nc1cccc(NC(=O)c2cc(OC)cc(OC)c2)c1,-7.2,-2.3,0.0,2.9,101.7,-0.4
O=C1C(Cl)=C(NCc2cccnc2)C(=O)c2ccccc21,21.5,0.4,2.9*,-0.7,148.0,-17.1
CC[C@@]12C(=O)N(c3cccc(Br)c3)C(=O)N1[C@H](c1ccc(Br)cc1)[C@@H]1C(=O)N(C(C)(C)C)C(=O)[C@@H]12,9.3,-2.3,0.3,57.5*,106.7,1.4
COc1cccc(/C=N/NC(=O)c2ccncc2)c1OC(=O)c1ccc(Br)cc1,-1.0,1.5,0.6,9.2,76.4,55.2*
COC(=O)C1(c2ccccc2)NC(c2ccc(O)cc2)C2C(=O)N(c3ccc4c(c3)OCO4)C(=O)C21 (configuration not stated),259.5*,1.2,0.1,-4.0,109.7,0.3
COc1ccc(-n2nnnc2SCC(=O)c2ccc(O)c(O)c2)cc1,12.8,3.1,0.1,-3.7,77.5,59.8*
CCCNC(=O)c1cc(C2CCCCN2S(=O)(=O)Cc2cccc(C(F)(F)F)c2)on1 (configuration not stated),·,1.4,0.2,3.0,·,3.1
CCn1nc(C(=O)NNC(=O)c2cc(Cl)ccc2OC)c2ccccc2c1=O,63.7,0.3,-0.3,8.1,107.9,66.4*
CCC/C=C/c1ccc(CN2C(CC(C)C)C(=O)N(Cc3cn(CC4CCCCC4)nn3)CCS2(=O)=O)cc1 (configuration not stated),·,0.2,2.5,14.6,·,-7.8
Cc1cc(NC(=O)COc2nnc(-c3ccccc3)c3ccccc23)no1,2.4,0.4,0.2,5.5,93.1,48.4*
C/C(=N/NC(=O)c1cccs1)c1cccc(NC(=O)C2CC2)c1,48.0,-0.6,0.0,-1.8,101.0,58.0*
COc1ccc(CN(C(=O)CN2C(=O)NC3(CCC(C)CC3)C2=O)C(C)Cc2cccs2)cc1 (configuration not stated),-0.5,0.4,0.1,20.2,96.5,14.3
Cc1ccc(O)c(CNCCNCc2cc(C)ccc2O)c1,-10.6,4.3,0.6,-11.6,95.2,64.8*
C=CCNC(=O)C1CC2Cn3c(nc4cc(Cl)c(Cl)cc43)C2N1C (configuration not stated),7.2,-1.0,-0.1,-2.3,96.6,0.2
Cc1cc(Cl)cc(C)c1OCCCCN1CCOCC1,283.1*,0.3,-0.1,-6.1,70.8,-4.1
COc1cccc(N2C(=O)CC(c3c[nH]c4ccccc34)C2=O)c1 (configuration not stated),-6.5,-2.5,-0.1,-5.8,98.5,8.2
Cc1[nH]nc2c1C(CC(C)C)C(C#N)=C(N)O2 (configuration not stated),-22.4,0.8,-0.2,-1.4,107.4,-2.2
